MITF primary = human MITF inhibition, primary screen; O75030; AlphaScreen MITF homodimerization, bead proximity signal; inhibition, % at 2.6 µM; actives 0.91% (n = 650,000); AID 1259374; in the data active = inhibition above about 50%
GPR151 ag = activators of human GPR151; Q8TDV0; PathHunter beta-arrestin GPR151 cells, luminescence; actives 1% (n = 650,000); activation, % at 11.2 µM; in the data active = activation above about 4.9%
Target sequence (Q8TDV0 whole entry, looked up): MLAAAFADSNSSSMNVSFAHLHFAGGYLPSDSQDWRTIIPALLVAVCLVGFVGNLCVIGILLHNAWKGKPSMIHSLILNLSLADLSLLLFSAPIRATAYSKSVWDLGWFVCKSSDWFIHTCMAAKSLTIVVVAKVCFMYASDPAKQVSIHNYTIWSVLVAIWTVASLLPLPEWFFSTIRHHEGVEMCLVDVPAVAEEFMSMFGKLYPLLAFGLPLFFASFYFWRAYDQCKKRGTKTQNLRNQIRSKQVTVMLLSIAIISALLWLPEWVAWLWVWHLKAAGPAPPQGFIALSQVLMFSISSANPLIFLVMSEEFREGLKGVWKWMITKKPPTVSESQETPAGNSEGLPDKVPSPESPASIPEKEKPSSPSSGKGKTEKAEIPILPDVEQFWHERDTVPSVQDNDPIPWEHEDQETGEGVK
TEAD-YAP block = TEAD-YAP interaction inhibition; inhibition, % at 9.12 µM; HEK-TIYL cells, TEAD-Gal4/YAP UAS-luciferase luminescence; actives 1.4% (n = 640,000); in the data active = inhibition above about 32%
FBW7 activator = human FBW7 E3 ligase activation, primary screen. Q969H0. AlphaScreen FBW7–phospho-cyclin E peptide binding, activator screen. normalized activity (activation), % at 26.1 µM. actives 0.13% (n = 650,000). AID 1259310; in the data active = normalized activity above about 1.9%;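 also: purified mutant Fbw7 with reduced substrate affinity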
Of the large screens only hits and unclear results are named; the others gave an inactive call. Shown are actives, neighbours in structure and some others; about 3.5% of the full set was active somewhere.

COc1ccc2oc(C)c(C(=O)c3oc4ccccc4c3N)c2c1	TEAD-YAP block 34
Oc1ccc(CCNc2nc(Nc3ccccc3)nc3c2ncn3-c2ccccc2)cc1	none
Brc1cccc(/C=N/n2cnnc2)c1	TEAD-YAP block 91.2
COC(=O)C(C)N1C(=O)S/C(=C/c2ccc(Cl)cc2)C1=O (centres undefined)	none
O=C(Oc1ccccc1)c1ccc(N2C(=O)c3ccc(Br)cc3C2=O)cc1	none
O=c1c2sc(=S)n(-c3ccccc3)c2nc(SCc2nc3ccccc3[nH]2)n1-c1ccccc1	TEAD-YAP block 33
O=[N+]([O-])c1cc(C2SCCN2S(=O)(=O)c2ccccc2)ccc1Cl (centres undefined)	none
Cc1ccc(/C=N/NC(=O)C2COc3ccccc3O2)cc1 (centres undefined)	TEAD-YAP block 51
Clc1ccc(SCCN2CCNCC2)cc1	none
COc1ccc(Cl)cc1Nc1ncnc2c1cnn2-c1ccccc1	none
CC(=O)c1c(C)[nH]c(C(=O)Nc2ccc(S(=O)(=O)Nc3ccc(Cl)cc3)cc2)c1C	none
COc1ccc(-c2nc3ccccc3c(=O)n2NCc2cccc(Oc3ccccc3)c2)cc1	TEAD-YAP block 78.3
CN(C)CCNCCCCOc1ccc(Br)cc1Cl	none
Cc1cccc(NC(=S)N(Cc2ccccc2)Cc2cccs2)c1	none
CCOC(=O)N1CCc2c(sc(NCc3ccccn3)c2C(=O)Nc2ccc(OC)cc2OC)C1	TEAD-YAP block 48
O=S(=O)(NCc1cccs1)c1ccc(Cc2ccc(S(=O)(=O)NCc3cccs3)cc2)cc1	TEAD-YAP block 33.6
O=S(=O)(NCc1cccs1)c1ccc(-c2ccc(S(=O)(=O)NCc3cccs3)cc2)cc1	none
CS(=O)(=O)c1ccccc1C(=O)Nc1nc(-c2ccc(C#N)cc2)cs1	TEAD-YAP block 34
CCc1nc(SCC(=O)NCc2cccs2)c2c(C)c(C)sc2n1	FBW7 activator 8.1
COc1ccc(-c2c(C(F)(F)F)oc3c(CN(C)C4CCCCC4)c(O)ccc3c2=O)cc1OC	none
Cc1ccccc1NC(=O)c1cc(Cl)ccc1O	TEAD-YAP block 42
Cc1sc2ncnc(SCC(=O)Nc3sc4c(c3C#N)CCC4)c2c1C	none
CC(C)(C)c1nc2scc(-c3ccc(Br)cc3)c2c(=O)o1	TEAD-YAP block 34
c1cc(-c2cncc(N3CCOCC3)c2)nc(Nc2ccc(OCCN3CCOCC3)cc2)n1	TEAD-YAP block 78
O=C(N/N=C/c1ccc(Br)s1)c1ccncc1	TEAD-YAP block 35.9
CCCCCOc1ccc(Br)cc1/C(C)=N/NC1=NCCN1	TEAD-YAP block 62
CCSc1ccsc1C1C(C#N)=C(N)N(c2cccnc2)C2=C1C(=O)CC(C)(C)C2 (centres undefined)	none
CCN(CC)CCNc1nc2c(c(=O)n(C)c(=O)n2C)n1C	none
COc1cc(OC)cc(-n2nc(C(=O)N3CCC(C)CC3)c3ccccc3c2=O)c1	none
O=C(NC1CCCCC1)c1ccc([N+](=O)[O-])cc1Cl	TEAD-YAP block 40
CCCNc1ccc2ncc(-c3cccc(C(C)=O)c3)n2n1	TEAD-YAP block 34
Cc1ccc(-c2cccc3cnc(Nc4ccc(-n5cnc(-c6ccccn6)n5)cc4)nc23)cn1	FBW7 activator 5.7
OCCN1CCN(C(c2cccs2)c2ccc3cccnc3c2O)CC1 (centres undefined)	TEAD-YAP block 87
CC(C)(C)c1ccc(C(=O)Nc2ccc(O)cc2C(=O)O)cc1	TEAD-YAP block 34
Cc1cccc(C(=O)Nc2cc3nn(-c4ccc(Cl)cc4)nc3cc2C)c1	none
CC1(C(=O)O)CCC(C(=O)Nc2ccc(Nc3ccccc3)cc2)C1(C)C (centres undefined)	none
COc1cc(NC(=O)c2cccc(-c3ccc(C(N)=O)cc3)n2)cc(OC)c1OC	TEAD-YAP block 35
C/C(CC(=O)Nc1ccc2c(c1)OCCO2)=N\NC(=O)c1ccc2ccccc2c1	none
COc1ccc(C2C(C(C)=O)=C(C)N=c3s/c(=C/c4ccc(OCc5cccc6ccccc56)cc4)c(=O)n32)cc1 (centres undefined)	none
O=C(CN1C(=O)c2ccccc2S1(=O)=O)c1ccccc1	TEAD-YAP block 54
COc1cccc(-c2nnc(SCC(=O)Nc3cc(Cl)ccc3OC)n2-n2cccc2)c1	TEAD-YAP block 52
CCOC(=O)c1c(C)oc2ccc(N(C(=O)c3ccncc3)S(=O)(=O)c3ccccc3)cc12	none
O=C(CN1CCCc2ccccc21)N/N=C/c1ccco1	TEAD-YAP block 67.7
CN1/C(=C/c2cccc[n+]2C)Sc2ccccc21	TEAD-YAP block 70.1
COc1ccc(C2CC(=O)n3c(nc4ccccc43)S2)cc1 (centres undefined)	TEAD-YAP block 80
O=[N+]([O-])c1cc2c(c(CN(Cc3ccco3)S(=O)(=O)c3ccccc3F)c1)OCOC2	TEAD-YAP block 47
Cc1[nH]c2ccccc2c1C(=O)/C(C#N)=C/c1ccc(N(C)CCO)cc1	TEAD-YAP block 38
CN(C)c1ccc(/C=C2\Oc3c(ccc(O)c3O)C2=O)cc1	MITF primary 55
O=C1CCCN1c1ccc(S(=O)(=O)Nc2ccc(Cl)c(Cl)c2)cc1	TEAD-YAP block 46
Clc1c(OCCN2CCOCC2)ccc2ccccc12	none
O=C(NCc1ccco1)c1cc([N+](=O)[O-])ccc1N1CCCCC1	none
Cc1ccc(C(=O)NCC(=O)OCc2ccc(Br)cc2)cc1	none
O=C(Nc1ncc(Cc2ccc(F)cc2)s1)c1ncoc1-c1cccs1	none
CCCN(C(=O)c1coc(=O)c2ccccc12)c1ccccc1C	TEAD-YAP block 38.2
COc1cc(NS(=O)(=O)c2ccc(-c3cc(C)no3)cc2)cc(OC)c1	TEAD-YAP block 61
Cc1cccc(CN2C(=O)c3ccccc3S(=O)(=O)c3ccc(C(=O)NC4CC4)cc32)c1	none
COc1ccc2nc(NC(=O)c3cc([N+](=O)[O-])ccc3Cl)sc2c1	TEAD-YAP block 33.0
Cc1cccc(CN2C[C@H](Sc3nccn3C)C[C@H]2C(=O)N2CCCN(C)CC2)c1	none
Cc1ccc2c(c1)-c1c(cnn1CC(=O)Nc1ccc(C)c(F)c1)CO2	none
CCCNc1ccc2ncc(-c3ccc(OC)c(OC)c3)n2n1	TEAD-YAP block 34
CCCNc1nc(-c2ccc(N3CCN(C)CC3)cc2)nc2c1ncn2-c1ccsc1	none
CCCC(=O)NC(c1ccc(OC)cc1)c1cc([N+](=O)[O-])c2cccnc2c1O (centres undefined)	none
O=C(Cc1ccc2c(c1)OCO2)Nc1cc(Nc2ccccc2-c2nn[nH]n2)c(F)cn1	none
Clc1ccc(-c2ccc(CN3CCc4nnc(C5CCCO5)n4CC3)o2)cc1 (centres undefined)	none
c1cc(Cn2ccnc2)cc(Nc2nccc(-c3cncc(N4CCOCC4)c3)n2)c1	TEAD-YAP block 87
COc1ccc(NC(=O)Nc2nnc(SCc3ccc(F)cc3)s2)cc1	none
O=C(Nc1ccc(Cc2ccncc2)cc1)c1ccc([N+](=O)[O-])cc1Cl	TEAD-YAP block 36
c1ccc(-c2ccc(OCCCN3CCNCC3)cc2)cc1	none
C=CCn1c2cc(C)oc2c2cnn(CCC(N)=O)c(=O)c21	none
CCOc1ccc(C(=O)Nc2ccc(S(=O)(=O)N3CCC(C)CC3)cc2)cc1OCC	none
